Measurements published in PubChem BioAssay (NCI).
This is part of a sample that, as a whole, favours compounds with a hit. Of some 83,000 tested, about 20% had one in any assay.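 How to read the values: 0–100, growth inhibition (40 = 60% inhibited); 0, no net growth; -100 to 0, cell death (-40 = 40% of starting cells died; -100 = all dead).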 Calls of active or inactive are those of the source. The calls were made as follows: active = growth percent below 10; inactive = the rest.

Experiments:
Experiment in all cases: NCI-60 one-dose screen, 48 h (100 = growth as untreated, 0 = no growth, -100 = all killed)
Details in all cases: 10 µM unless noted
[1] = tested on: NCI-H23 lung
[2] = tested on: NCI-H226 lung
[3] = tested on: NCI-H322M lung
[4] = tested on: HOP-62 NSCLC
[5] = tested on: NCI-H460 lung
[6] = tested on: HOP-92 NSCLC
[7] = tested on: NCI-H522 lung
[8] = tested on: A549/ATCC NSCLC
[9] = tested on: 786-0 renal
[10] = tested on: COLO 205 colon

Measured: growth

CCc1c2c(nc3ccc(OC(=O)OCc4ccc(B5OC(C)(C)C(C)(C)O5)cc4)cc13)-c1cc3c(c(=O)n1C2)COC(=O)[C@]3(O)CC
inactive: [9] 11.7%
active: [1] -30.6% | [2] -59.9% | [3] 1.92% | [4] -10.7% | [5] -6.28% | [6] 9.38% | [7] -28.3% | [8] 3.37% | [10] 7.72%

CC(C)C(NC(=O)C1(NC(=O)OCc2ccccc2)CCCC1)C(=O)O (stereo not given)
inactive: [1] 99.6% | [2] 104% | [3] 106% | [4] 119% | [5] 100% | [6] 92% | [7] 88.9% | [8] 106% | [9] 104% | [10] 107%

COc1nc2c(c(=O)n1C)CN(c1ccccc1)C(=O)CN2C
inactive: [1] 56.9% [100 µM] | [2] 52.3% [100 µM] | [3] 62.1% [100 µM] | [4] 63.6% [100 µM] | [5] 59.4% [100 µM] | [6] 56.9% [100 µM] | [7] 67% [100 µM] | [8] 55.7% [100 µM] | [9] 55.2% [100 µM] | [10] 68.8% [100 µM]

COc1ccc(N2CCN(c3nc(-c4cc(OC)c(OC)c(OC)c4)nc4ccccc34)CC2)cc1
inactive: [1] 81.1% | [2] 78.4% | [3] 91.4% | [4] 83.9% | [5] 87% | [6] 56.6% | [7] 55.1% | [8] 80.5% | [9] 85.7% | [10] 62.9%

NC(N)=NN=C(c1ccccc1)c1ccccc1
inactive: [1] 17.8% | [2] 51.4% | [3] 45.5% | [4] 28.6% | [5] 14.4% | [6] 60.7% | [7] 28.2% | [8] 50.8% | [9] 26.2%
active: [10] -0.806%

COc1ccc(/C=c2\nc3n(-c4ccccc4)c4nc5c6c(sc5c(=N)n4n-3c2=O)CCCC6)cc1
inactive: [1] 80.8% | [2] 69.2% | [3] 94.6% | [4] 88.1% | [5] 98.1% | [6] 63.4% | [7] 83.4% | [8] 97.4% | [9] 99.5% | [10] 111%

O=C1/C(=C/c2ccccc2)CCc2nc3ccccc3c(/C=C/c3ccc(Cl)cc3)c21
inactive: [1] 85.5% | [2] 92.3% | [3] 94.6% | [4] 110% | [5] 93.4% | [6] 79.8% | [7] 71.1% | [8] 93.5% | [9] 99.8% | [10] 104%

Cc1cc(NCc2cc(Nc3ccnc4cc(Cl)ccc34)ccc2F)nc(N2CCN(C)CC2)n1
inactive: [1] 39.3% | [2] 64.1% | [3] 33.8% | [6] 45.4% | [8] 23%
active: [4] 6.67% | [5] -45.3% | [7] -30.8% | [9] -69.7% | [10] -73.4%

COc1cccc(-c2nn(-c3ccccc3)cc2-c2ccnc(NCCNC(=O)Nc3ccccc3)c2)c1
inactive: [1] 62.5% | [2] 63.9% | [3] 89.8% | [4] 58.7% | [5] 53.8% | [6] 33% | [7] 47.6% | [8] 30.4% | [9] 43.2% | [10] 50.4%

O=C(NC(Cc1nnc2n(Cc3ccccc3)c(=O)c3c4c(sc3n12)CCCC4)c1ccc(Cl)cc1)c1ccccc1 (stereo not given)
inactive: [1] 82.2% | [2] 97.6% | [3] 108% | [4] 77.2% | [5] 101% | [6] 76.8% | [7] 75.8% | [8] 98.9% | [9] 38.3% | [10] 106%

COc1cccc(-c2nn(-c3ccccc3)cc2-c2ccnc(NCCCNC(=O)c3ccc(F)cc3)c2)c1
inactive: [1] 53.1% | [2] 60.1% | [3] 80.8% | [4] 35.6% | [5] 45.8% | [6] 57.4% | [7] 51.8% | [8] 30.5% | [9] 38.2% | [10] 31.7%

Cc1ccc2[nH]c(=O)c3c(c2c1)OC(N)=C(C#N)C31c2cc(Br)ccc2-c2ccc(Br)cc21
inactive: [1] 59.1% | [2] 58.7% | [3] 75.3% | [4] 69% | [5] 40.5% | [6] 42.7% | [7] 74.2% | [8] 53.9% | [9] 46.4% | [10] 30.2%

Cc1ccc(NS(=O)(=O)c2ccc3c(c2)C(=O)CC(c2ccc(C(=O)C(C)C)cc2)N3)cc1C (stereo not given)
inactive: [1] 44.1% | [2] 57.7% | [3] 67.2% | [4] 69.1% | [5] 53.9% | [6] 67.9% | [7] 60.5% | [8] 52.4% | [9] 86.3% | [10] 59.4%
